# Experimental data from PubChem BioAssay (NCI).
# The panel holds about 79,000 compounds, 15% with a hit somewhere; the sample as a whole holds those more often. Calls of active or inactive are those of the source. Rule as the data show it: active = growth inhibition above about 70%; inactive = the rest.
# Assay: NCI Yeast Anticancer Drug Screen. Data for the mec2-1 strain (AID 157)
# Settings: S. cerevisiae mec2-1 strain, at 50.0 µM (retest, dose inferred, filed as 5.0), active compounds read high
# Summary of the method: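 Growth inhibition is read against vehicle-treated controls after compound exposure of the mec2-1 yeast strain, which is defective in DNA damage repair or cell cycle control.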
row,Compound,growth inhibition
1,COC(=O)c1ccc(NN)cc1,19% (inactive)
2,O=[N+]([O-])c1ccc(-c2nc3c(o2)CCC3)cc1,-15% (inactive)
3,Cc1ccc(S(=O)(=O)N/N=C(\C=C\c2ccccc2)c2ccccc2)cc1,57% (inactive)
4,[N-]=[N+]=NC1=CC(=O)c2cccc3cccc1c23,99% (active)
5,CCOc1ccc2nc3cc(Cl)ccc3[n+](C)c2c1,87% (active)
6,Cc1ccc(C(c2ccc(N(C)C)cc2)c2ccc(N(C)C)cc2)cc1,92% (active)
7,O=[N+]([O-])c1ccc2c(c1)[n+]([O-])c1[nH]c3ccccc3c1[n+]2[O-] (tested in a mixture with another compound),89% (active)
8,C/C(=N\NC(=S)N1CCCCCC1)c1cccc2cccnc12,44% (inactive)
9,CC(C)c1cc(O)c(C(C)(C)C)cc1Cl,38% (inactive)
10,CN(C)c1ccc(/C=C(/NC(=O)c2ccccc2)c2nc3ccc(Cl)cc3[nH]2)cc1,6% (inactive)
11,CC(C)(C)c1ccc2c(c1)C(O)(c1ccccc1)C1OC1(C(C)(C)C)C2=O (stereo not given),82% (active)
12,CCCCCCCCCCCCOP(=O)(N1CC1(C)C)N1CC1(C)C (stereo not given),71% (active)
13,Cc1ccc(C(=O)CC(N)C(=O)O)cc1 (stereo not given),-2% (inactive)
14,COC(=O)CCC(=O)NCCc1ccc2c([nH]c3ccccc32)c1C,-1% (inactive)
15,Nc1ccc(C(=O)N/C(=C\C=C\c2ccco2)c2nc3c4c(ccc3[nH]2)C(=O)c2ccccc2C4=O)cc1,28% (inactive)
16,Oc1ccc(CCCCCc2ccc(O)cc2)cc1,100% (active)
17,O=C(O)C1C(C(=O)O)C2C(=O)C=CC1N2Cc1ccccc1 (stereo not given),61% (inactive)
18,CC1(C)CC(=O)C(c2ccccc2[N+](=O)[O-])=C(O)C1,20% (inactive)
19,ON(Cc1ccccc1)C(=S)c1ccccc1,99% (active)
20,CCCCC(O)(c1ccc2nc(NC(=O)OC)[nH]c2c1)c1cccs1 (stereo not given),62% (inactive)

row,Compound,growth inhibition
1,O=C(O)CC/C(=N\Nc1ccccc1)C(=O)O,90% (active)
2,CC(C)(c1ccc(OC#N)cc1)c1ccc(OC#N)cc1,87% (active)
3,C=CC(C)(CCC=C(C)C)OC(=O)Nc1ccccc1 (stereo not given),-25% (inactive)
4,Cc1ccc(Cc2nc(=S)[nH][nH]2)cc1,6% (inactive)
5,Cc1c(Cl)c(S(N)(=O)=O)cc2c1NC=NS2(=O)=O,2% (inactive)
6,O=C(c1cccnc1)N(C1CCCCC1)C1CCCCC1,8% (inactive)
7,COc1cc(NCC(C)(O)CN2CCC(C)CC2C)c2ncccc2c1 (stereo not given),47% (inactive)
8,O=C1C=CC(=Nc2cccc3c2-c2ccccc2C3)O1,99% (active)
9,CC(O)c1c2c(cc3c1CC1(C3)Cc3cc4c(c(C(C)O)c3C1)CCC4)CCC2 (stereo not given),97% (active)
10,CCCCCCCCCCCCCCCC[N+](C)(C)CCl,100% (active)
11,CCCCC(CC)CNc1ncnc2c1cnn2C (stereo not given),91% (active)
12,O=C1NN(C2=NNC3(C(=O)N2)c2ccccc2-c2ccccc23)C(c2ccccc2)=N/C1=C/c1ccc(Cl)cc1,-5% (inactive)
13,CCCCc1ccc2nccc(N/N=C/c3ccc(OC)c4ccccc34)c2c1,89% (active)
14,CC(C)(C[NH-])C[NH-].[Cl][Pt+2]([Cl])([Cl])[Cl],99% (active)
15,O=C(O)C1(Cc2ccc3c(c2)CCC3)Cc2ccccc2C1,-7% (inactive)
16,CCN(CC)C(C)(C)C(=O)/C=C/c1ccc(Cl)cc1,28% (inactive)
17,CCc1ccccc1NC(=O)C(=O)C(C#N)c1c(Cl)cccc1Cl (stereo not given),1% (inactive)
18,COc1c(OC)c(C2(O)C(=O)N(C)c3ccccc32)c(OC)c(OC)c1C1(O)C(=O)N(C)c2ccccc21 (stereo not given),12% (inactive)
19,Nc1ccc2ccccc2c1N=Cc1ccccc1[N+](=O)[O-],90% (active)
20,O=[N+]([O-])C1=Cc2cc(Cl)ccc2OC1c1cccc2ccccc12 (stereo not given),81% (active)

# Same assay, conditions: S. cerevisiae mec2-1 strain, at 50.0 µM, active compounds read high
row,Compound,growth inhibition
1,COC(=O)c1ccc(NN)cc1,61% (inactive)
2,O=[N+]([O-])c1ccc(-c2nc3c(o2)CCC3)cc1,-2.9% (inactive)
3,Cc1ccc(S(=O)(=O)N/N=C(\C=C\c2ccccc2)c2ccccc2)cc1,63.9% (inactive)
4,[N-]=[N+]=NC1=CC(=O)c2cccc3cccc1c23,86.5% (active)
5,CCOc1ccc2nc3cc(Cl)ccc3[n+](C)c2c1,87.3% (active)
6,Cc1ccc(C(c2ccc(N(C)C)cc2)c2ccc(N(C)C)cc2)cc1,94.7% (active)
7,O=[N+]([O-])c1ccc2c(c1)[n+]([O-])c1[nH]c3ccccc3c1[n+]2[O-] (tested in a mixture with another compound),87.4% (active)
8,C/C(=N\NC(=S)N1CCCCCC1)c1cccc2cccnc12,83.9% (active)
9,CC(C)c1cc(O)c(C(C)(C)C)cc1Cl,77.2% (active)
10,CN(C)c1ccc(/C=C(/NC(=O)c2ccccc2)c2nc3ccc(Cl)cc3[nH]2)cc1,68.3% (inactive)
11,CC(C)(C)c1ccc2c(c1)C(O)(c1ccccc1)C1OC1(C(C)(C)C)C2=O (stereo not given),94.5% (active)
12,CCCCCCCCCCCCOP(=O)(N1CC1(C)C)N1CC1(C)C (stereo not given),58.1% (inactive)
13,Cc1ccc(C(=O)CC(N)C(=O)O)cc1 (stereo not given),-3% (inactive)
14,COC(=O)CCC(=O)NCCc1ccc2c([nH]c3ccccc32)c1C,59.7% (inactive)
15,Nc1ccc(C(=O)N/C(=C\C=C\c2ccco2)c2nc3c4c(ccc3[nH]2)C(=O)c2ccccc2C4=O)cc1,62.1% (inactive)
16,Oc1ccc(CCCCCc2ccc(O)cc2)cc1,99.6% (active)
17,O=C(O)C1C(C(=O)O)C2C(=O)C=CC1N2Cc1ccccc1 (stereo not given),81.2% (active)
18,CC1(C)CC(=O)C(c2ccccc2[N+](=O)[O-])=C(O)C1,99.3% (active)
19,ON(Cc1ccccc1)C(=S)c1ccccc1,92.8% (active)
20,CCCCC(O)(c1ccc2nc(NC(=O)OC)[nH]c2c1)c1cccs1 (stereo not given),74.8% (active)

row,Compound,growth inhibition
1,O=C(O)CC/C(=N\Nc1ccccc1)C(=O)O,98% (active)
2,CC(C)(c1ccc(OC#N)cc1)c1ccc(OC#N)cc1,53.4% (inactive)
3,C=CC(C)(CCC=C(C)C)OC(=O)Nc1ccccc1 (stereo not given),-12.7% (inactive)
4,Cc1ccc(Cc2nc(=S)[nH][nH]2)cc1,-38.5% (inactive)
5,Cc1c(Cl)c(S(N)(=O)=O)cc2c1NC=NS2(=O)=O,-22.8% (inactive)
6,O=C(c1cccnc1)N(C1CCCCC1)C1CCCCC1,-6.85% (inactive)
7,COc1cc(NCC(C)(O)CN2CCC(C)CC2C)c2ncccc2c1 (stereo not given),50.1% (inactive)
8,O=C1C=CC(=Nc2cccc3c2-c2ccccc2C3)O1,99.6% (active)
9,CC(O)c1c2c(cc3c1CC1(C3)Cc3cc4c(c(C(C)O)c3C1)CCC4)CCC2 (stereo not given),81.4% (active)
10,CCCCCCCCCCCCCCCC[N+](C)(C)CCl,89.7% (active)
11,CCCCC(CC)CNc1ncnc2c1cnn2C (stereo not given),-1.45% (inactive)
12,O=C1NN(C2=NNC3(C(=O)N2)c2ccccc2-c2ccccc23)C(c2ccccc2)=N/C1=C/c1ccc(Cl)cc1,17.4% (inactive)
13,CCCCc1ccc2nccc(N/N=C/c3ccc(OC)c4ccccc34)c2c1,69.3% (inactive)
14,CC(C)(C[NH-])C[NH-].[Cl][Pt+2]([Cl])([Cl])[Cl],86.5% (active)
15,O=C(O)C1(Cc2ccc3c(c2)CCC3)Cc2ccccc2C1,91.9% (active)
16,CCN(CC)C(C)(C)C(=O)/C=C/c1ccc(Cl)cc1,4.8% (inactive)
17,CCc1ccccc1NC(=O)C(=O)C(C#N)c1c(Cl)cccc1Cl (stereo not given),8.8% (inactive)
18,COc1c(OC)c(C2(O)C(=O)N(C)c3ccccc32)c(OC)c(OC)c1C1(O)C(=O)N(C)c2ccccc21 (stereo not given),3.9% (inactive)
19,Nc1ccc2ccccc2c1N=Cc1ccccc1[N+](=O)[O-],29.8% (inactive)
20,O=[N+]([O-])C1=Cc2cc(Cl)ccc2OC1c1cccc2ccccc12 (stereo not given),88.2% (active)
